The nature of the assay: Confirmation and Secondary Assay for Modulators of Hemoglobin Beta Chain Splicing at IVS2 705 locus (AID 930).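 Note: HeLa cells stably expressing the EGFP-705 splicing reporter.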 To be noted: HeLa EGFP-705 splicing reporter, GFP fluorescence, 48 h; series mostly up to 38.3 µM. The method, boiled down:
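Restored EGFP fluorescence after 2-day compound exposure reports splicing correction in IVS2-705 EGFP reporter HeLa cells; positive control was 500 nM splice-blocking PNA oligo. Signal measured as well total peak GFP intensity (488 nm excitation).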

Each structure is given as a SMILES string. Active and inactive are the calls of the source. Calls come from the whole dose curve; as a rule, active = well fitted activation curve with a large enough effect; inconclusive = small, poorly fitted or top-dose-only effect; inactive = flat fitted curve, though single readings scatter.

On to `COCCNc1ccnc(-c2c(C)noc2C)n1`, for which the outcome was inactive.
The same measure for `CN(C)C(=O)c1ccc(-c2nccc(NCc3cccnc3)n2)cc1`: “inactive”; for `CN(C)Cc1ccccc1-c1nccc(NC2CC2)n1`: “inactive”; for `CN(C)C(=O)c1ccc(-c2cncnc2NCCN2CCOCC2)cc1`: “inactive”.
